Assay outcomes as filed in PubChem BioAssay.
VACV mCherry inh: inhibitors of vaccinia virus infection (mCherry reporter signal) | Vaccinia virus mCherry reporter infection, fluorescence | Potency, µM (doses to about 36.5 µM), most hits filed as inhibitors | actives 0.63% (n = 310,000); calls by dose curve; tested in A549 cells; also: nearly all actives have a fitted effect of over 35% in size
Pf growth 48h: P. falciparum growth inhibition at 48 hours (one generation) | P. falciparum luciferase growth in erythrocytes, 48 h | Potency, µM (titrated, usually from 28.7 µM), actives largely listed as inhibitors | actives 5.9% (n = 310,000) | AID 504832
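Luciferase-expressing P. falciparum in infected erythrocytes (2% hematocrit, 0.1% parasitemia final) in RPMI 1640/0.5% Albumax were exposed to compound for 48 hours at 37 C, 5% CO2; growth read as luminescence.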
HCV inh: HCV inhibition; AID 651820; actives 3.4% (n = 340,000); Potency, µM (series often up to 41.8 µM), actives largely listed as inhibitors; Huh7.5.1 HCVcc-Cre infection, luciferase reporter, 44 h
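A cell-based infection assay in which seeded cells (1,000 per well) receive test compound after 4 h, are inoculated with HCVcc-Cre at approximately 0.5 moi, and are incubated 44 h before luminescence detection.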
VACV Venus inh: vaccinia inhibition (Venus reporter); Vaccinia virus Venus reporter expression, fluorescence; Potency, µM (highest dose often 36.5 µM), actives largely listed as inhibitors; actives 0.46% (n = 330,000); AID 720580; calls by dose curve; tested in A549 cells; also: nearly all actives have a fitted effect of over 30% in size
NS1 inh: blocks influenza NS1 protein function; actives 0.4% (n = 270,000); Potency, µM (top dose mostly 46.1 µM); calls by dose curve; also: actives are rising curves; nearly all actives have a fitted effect of over 50% in size
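In this qHTS, NS1 from influenza A is expressed in budding yeast, where it slows growth. Cells are switched from glucose to 2% galactose medium (pH 6.0, -URA), treated with compound, and growth recovery is read at OD600.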
Pf growth 96h: P. falciparum growth inhibition at 96 hour, primary screen for plastid delayed-death inhibitors; P. falciparum luciferase reporter growth, 96 h; Potency, µM (doses to about 28.7 µM), most hits filed as inhibitors; actives 6.9% (n = 320,000); AID 504834
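P. falciparum expressing integrated firefly luciferase grown in erythrocytes (2% hematocrit, 0.05% parasitemia final) with compounds for 96 hours at 37 C, 5% CO2. Growth inhibition read as loss of luminescence after adding luciferase detection reagent.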
A number is an active result; – = inactive; ? = inconclusive; · = no result given; [ ] = another dose, or the depositor's remark. Shown are actives, neighbours in structure and some others; about 11% of the full set was active somewhere. Unless noted, calls follow the shape of the dose curve; as a rule, active = well fitted inhibition curve with a large enough effect; inconclusive = small, poorly fitted or top-dose-only effect, or another doubt; inactive = no such curve, though single readings can be large or run the other way.

SMILES	VACV mCherry inh	Pf growth 48h	HCV inh	VACV Venus inh	NS1 inh	Pf growth 96h
CCC(c1nnnn1C1CCCCC1)N1CCN(C2CCCC2)CC1 (configuration not stated)	·	?	–	–	–	–
Cc1cccc2sc(N(CCN(C)C)C(=O)/C=C/c3cccs3)nc12	–	?	?	?	–	?
O=C(Cn1cnc2c(nnn2Cc2ccccc2)c1=O)N1CCCc2ccccc21	–	?	–	–	–	12µM
C[C@@H]1O[C@@H](O[C@H]2C[C@@H](O)[C@]3(CO)[C@H]4[C@H](O)C[C@]5(C)[C@@H](C6=CC(=O)OC6)CC[C@]5(O)[C@@H]4CC[C@]3(O)C2)[C@H](O)[C@H](O)[C@H]1O	0.501µM	?	2.24µM	0.631µM	–	–
CCOC(=O)/C(=N\Nc1ccc(Br)cc1)N1CCN(c2ccccc2OC)CC1	–	14.7µM	?	–	–	?
CCOc1ccc(N(CC(=O)Nc2cccc(OC)c2)S(=O)(=O)c2c(C)noc2C)cc1	–	?	?	–	–	0.828µM
COc1cc(/C=N/NC(=S)NC(C)C)ccc1OCC(=O)Nc1c(C)cc(C)cc1C	–	12µM	–	–	?	13µM
CCCOc1ccc(C(O)C(CN2CCOCC2)c2ccccc2)cc1 (configuration not stated)	·	8.3µM	–	–	–	8.3µM
COc1cc(COc2ccc3c(C)c(CCC(=O)O)c(=O)oc3c2)cc(OC)c1OC	–	–[0.00184 µM]	–	–	–	–
COC(=O)COc1nsnc1N1CCOCC1	·	–	–	·	–	·
CCOc1ccc(N(CC(=O)Nc2ccc(C)cc2)S(=O)(=O)c2c(C)noc2C)cc1	–	·	–	–	–	–
O=C(c1cc(COc2cccc3cnccc23)on1)N1CCCC(CCCO)C1 (configuration not stated)	·	–	1.4µM	·	–	–
CCN(CC)c1ccc(/C=C(\C#N)C(=O)NCc2ccccc2)cc1	?	?	25µM	–	–	–
CCn1c2ccccc2c2cc(NC(=O)CSc3nnc(-c4cccc(C)c4)o3)ccc21	·	·	–	–	–	–
CC(C)NC(=O)C1CCN(C(=O)N(C)C)CC1	–	–	–	–	–	?
CCNC(=S)N/N=C(\C)c1ccc2ccccc2c1OC(F)F	–	10µM	?	–	·	?
COc1ccc(CCNC(=O)c2cc(-c3cc(C)ccc3O)n[nH]2)cc1OC	·	·	?	–	–	?
COC(=O)C1CCN(C(=O)C2CCN(C(=O)[C@H](C)NS(=O)(=O)c3ccc(C)cc3)CC2)CC1	–	?	?	–	–	12µM
Cc1cc(SCC(=O)Nc2c(C)n(C)n(-c3ccccc3)c2=O)n2c(nc3ccccc32)c1C#N	·	·	·	·	–	·
CCC(C(=O)NC1C(=O)N2C(C(=O)O)=C(CSc3nnc(C)s3)CSC12)c1ccccc1 (configuration not stated)	·	–	–	·	·	–
CC(C)C(NC(=O)c1ccco1)C(=O)NCC(c1ccco1)N1CCCCC1 (configuration not stated)	·	?	–	·	–	2.1µM
CCOc1ccc(S(=O)(=O)Nc2ccc(C(=O)N/N=C/c3c(C)nn(-c4ccccc4)c3N3CCCC3)cc2)cc1	–	?	?	–	–	?
CCOC(=O)[C@H]1[C@H]2COc3ccc(OC)cc3[C@@H]2N2C(=O)c3cc(OC)c(OC)cc3NC(=O)[C@@]12C	–	11.7µM	–	–	·	?
Cc1ccn2c(C(=O)CSc3ccccc3Cl)c(C)nc2c1	·	3.7µM	–	–	–	?
COCCN(C(=O)c1snc(C(N)=O)c1N)C(C(=O)NC1CCCC1)c1cc(OC)c(OC)c(OC)c1 (configuration not stated)	–	–	–	–	–	?
SMILES	VACV mCherry inh	Pf growth 48h	HCV inh	VACV Venus inh	NS1 inh	Pf growth 96h
COc1ccc(N2C(=NC(=O)C3CCCCC3)SC3CS(=O)(=O)CC32)cc1OC (configuration not stated)	·	–	–	·	–	–
CCOC(=O)CN1C(=O)N(c2ccc(C)c(C)c2)S(=O)(=O)c2ccccc21	–	·	·	–	·	·
CC(C)(C)C(=O)Nc1cccc(-c2nnc(-c3cccc(NC(=O)C(C)(C)C)c3)o2)c1	·	4.7µM	–	–	–	?
CC(=O)c1c(N2CCN(C)CC2)[nH]c(-c2ccccc2)nc1=S	–	1.65µM	–	–	–	–
CN(C)c1ccc(CN(Cc2ccco2)C(=O)c2ccc(C(C)(C)C)cc2)cc1	–	·	·	–	·	·
COc1ccc(C2CC(C(F)(F)F)n3ncc(C(=O)Nc4cccc(O)c4)c3N2)cc1OC (configuration not stated)	–	10µM	?	–	–	·
COc1cc(OC)cc(C(=O)Nc2nc3ccc(S(C)(=O)=O)cc3s2)c1	–	–	–	–	·	–
CC1CC(C)CN(CCCNC(=O)C2CCN(S(=O)(=O)N3CCCCC3)CC2)C1 (configuration not stated)	–	–	–	–	–	–
Cc1cc(OCCCC(=O)NCc2cccs2)ccc1Cl	–	–	–	–	–	–
Cc1cc(N/N=C/c2ccc(Cl)cc2Cl)nc(NCc2ccccc2)n1	–	0.33µM	?	?	–	?
COc1cc2c(cc1OC)C(c1ccccc1F)OC(=O)C2 (configuration not stated)	–	–	–	–	–	–
COc1cc2c(cc1OC)C(C)N(C(=O)c1cc3ccccc3o1)CC2 (configuration not stated)	·	?	10µM	·	–	?
O=C(c1ccc(Cl)cc1)N(Cc1ccco1)Cc1ccco1	–	·	·	–	·	·
COc1ccc(CCNc2nc(SCc3ccc(F)cc3)nc3ccccc23)cc1OC	–	·	·	–	·	·
Cc1c(C)n(CC(O)CNCCO)c2ccccc12 (configuration not stated)	·	–	–	·	–	–
CCCc1cc(=O)oc2cc(OCC(=O)Nc3cc(C)on3)ccc12	–	–	–	–	–	?
Cc1ccc(C)c(-c2cc(C(=O)Nc3cccnc3)c3ccccc3n2)c1	–	12µM	·	–	–	2.1µM
CC1=C(C(=O)OC(C)C)C(c2coc3ccccc3c2=O)C2=C(CCCC2=O)N1 (configuration not stated)	·	·	–	–	–	–
Cc1cccc(NCc2cc(Cl)cc(Cl)c2O)n1	–	10µM	?	–	–	–
CCCNc1c(NS(=O)(=O)c2c(F)c(F)c(F)c(F)c2F)c(=O)oc2ccccc12	5µM	–	–	?	–	–
COc1cc(OC)c(OC)cc1/C=C1/C(=O)N=C(N)N1C	·	–	–	·	·	–[5.75 µM]
Cc1ccc2nc(-c3ccc(NC(=O)CN4CCN(C(=O)c5ccco5)CC4)cc3)sc2c1	–	2.3µM	?	?	–	1.5µM
c1ccc(-c2ccc3cnccc3n2)cc1	–	·	·	–	·	·
COc1cc2nc(/C=C/c3cc(OC)c(OC)c(OC)c3)sc2cc1SC	?	2.62µM	10µM	?	–	–
CN(C[C@H](c1ccccc1)N(C[C@H](Cc1ccccc1)N(CCc1ccccc1)N=O)N=O)N=O	–	?	–[8.37 µM]	–	–	12µM
O=C(Nn1cnc2ccccc2c1=O)C1CCCCC1	–	–	–	–	–	?
COC(=O)C1=C(c2cccc(OCc3ccccc3)c2)C[C@@H]2CC[C@H]1N2C(=O)NCc1ccc2[nH]ccc2c1	–	13µM	?	?	·	?
